14 compounds from ChEMBL document CHEMBL1157539, “Thousands of chemical starting points for antimalarial lead identification” (Nature, 2010) can be followed below.

Each structure is given as a SMILES string.

For this experiment, the system named is HepG2. Description: GSK_TCMDC: Percent inhibition of human HepG2 cell line. Test compounds present at 10uM. The experiment is classed as functional.
Consider `COc1cc(C(=O)Nc2ccc3nc(N4CCN(C)CC4)cc(C)c3c2)cc(OC)c1OC`, for which the Inhibition worked out at 18%.

In the case of `CCc1sc(N2CCN(C)CC2)nc1C(=O)Nc1ccc(F)cc1C(F)(F)F.O=C(O)C(F)(F)F`, the Inhibition worked out at 0%.

With `Cc1cccc2nc(-c3ccc(-c4ccc(CN5CCCC(N)C5)cc4)cc3)[nH]c12.O=C(O)C(F)(F)F` (centres undefined), the Inhibition came out at 33%.

The compound `COc1ccc(CNc2ccnc3cc(OC)ccc23)cc1` came in with an Inhibition of 7%.

`CCC[C@@H]([C@@H](CC(C)C)C(=O)N[C@H](C(=O)Nc1nccs1)C(C)(C)SCCNC(=O)OCC)N(O)C=O` had an Inhibition of 0%.

Consider `Cc1cc(C)c2nc(N3CCC(C(=O)NCCCN4CCC(N5CCCCC5)CC4)CC3)sc2c1`, for which the Inhibition was 99%.

In turn, `CC(C)(C)OC(=O)Nc1cccc(-c2csc(NC(=N)N)n2)c1` came in with an Inhibition of 4%.

Consider `CC1(C)N=C(N)N=C(N)N1c1ccc(Oc2ccc(Cl)cc2)c(Cl)c1`, for which the Inhibition turned out to be 13%.

Consider `O=C(C=Cc1ccc(Cl)c(Cl)c1)NCCCCCN1CCC(CCNC(=O)/C=C/c2ccccc2)CC1`, for which the Inhibition turned out to be 25%.

In the case of `CN(C)c1nc(NN=Cc2cc(Cl)ccc2O)nc(Nc2ccc(F)cc2)n1`, the Inhibition turned out to be 32%.

`CON(CCCN(C)C)C(=N)N.Cl` yielded an Inhibition of 3%.

In turn, `CCN(CC)CCN(Cc1ccc(-c2ccc(C(F)(F)F)cc2)cc1)C(=O)Cn1c(CCc2ccc(F)c(F)c2)cc(=O)c2ccccc21.O=C(O)C(O)C(O)C(=O)O` gave an Inhibition of 23%.

As to `O=C(NCCCCCN1CCC(c2c[nH]c3ccccc23)CC1)Nc1cccc(Cl)c1`, the Inhibition is recorded as 36%.

In the case of `O=C(N[C@@H](CC1CCCCC1)C(=O)NCc1cccc2ccccc12)c1ccc(O)c(-c2ccc(Cl)c(Cl)c2)c1`, the Inhibition is listed as 0%.
